Source: PubChem BioAssay (NCATS)
Results filed as inconclusive are left out. Activity calls are given as the source filed them. Calls come from the whole dose curve; as a rule, active = well fitted cell-killing curve with a large enough effect; inconclusive = small, poorly fitted or top-dose-only effect, or effect the other way; inactive = no such curve, though single readings can be large or run the other way.

What was measured:
[1] = Quantitative High-Throughput drug screen in 47 multiple myeloma cell lines against the NCATS MIPE library collection: U266_ATCC cell viability assay (AID 1919864); note: nearly all actives have a fitted effect of over 35% in size;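 for viability (% of DMSO control): 0% = media-only wells without cells and 100% = DMSO-only wells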
Outline: (§1)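 Inhibition of viability over 48 h was scored by ATP content (CellTiter-Glo) in 500-cell wells. Zero and full viability were defined by media-only and DMSO-only wells.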

[2] = Quantitative High-Throughput drug screen in 47 multiple myeloma cell lines against the NCATS MIPE library collection: XG6_PLB cell viability assay (AID 1919865); note: nearly all actives have a fitted effect of over 40% in size
Outline: as §1

[3] = Quantitative High-Throughput drug screen in 47 multiple myeloma cell lines against the NCATS MIPE library collection: XG1_PLB cell viability assay (AID 1919866); note: nearly all actives have a fitted effect of over 35% in size
Outline: as §1

[4] = Quantitative High-Throughput drug screen in 47 multiple myeloma cell lines against the NCATS MIPE library collection: VP6_DJ cell viability assay (AID 1919867); note: nearly all actives have a fitted effect of over 40% in size
Outline: as §1

[5] = Quantitative High-Throughput drug screen in 47 multiple myeloma cell lines against the NCATS MIPE library collection: UTMC2_PLB cell viability assay (AID 1919868); settings: CellTiter-Glo ATP luminescence, 48 h; viability (% of DMSO control): at 45.8 µM (top of the series); note: nearly all actives have a fitted effect of over 55% in size;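 for viability (% of DMSO control): 100% = DMSO-only wells and 0% = media-only wells without cells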
Outline: as §1

[6] = Quantitative High-Throughput drug screen in 47 multiple myeloma cell lines against the NCATS MIPE library collection: PE2_PLB cell viability assay (AID 1919869); note: nearly all actives have a fitted effect of over 35% in size
Outline: as §1

[7] = Quantitative High-Throughput drug screen in 47 multiple myeloma cell lines against the NCATS MIPE library collection: PCM6_Riken cell viability assay (AID 1919870); note: nearly all actives have a fitted effect of over 30% in size
Outline: as §1

[8] = Quantitative High-Throughput drug screen in 47 multiple myeloma cell lines against the NCATS MIPE library collection: RPMI8226_ATCC cell viability assay (AID 1919871); note: nearly all actives have a fitted effect of over 30% in size
Outline: as §1

[9] = Quantitative High-Throughput drug screen in 47 multiple myeloma cell lines against the NCATS MIPE library collection: OPM2_DSMZ cell viability assay (AID 1919872); note: nearly all actives have a fitted effect of over 30% in size
Outline: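 Viability readout: CellTiter-Glo luminescence following 5 min room-temperature incubation with reagent. Prior exposure: 48 h, 37C, humidified 5% CO2, 500 cells per well.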

[10] = Quantitative High-Throughput drug screen in 47 multiple myeloma cell lines against the NCATS MIPE library collection: KMS11_JCRBsus cell viability assay (AID 1919873); note: nearly all actives have a fitted effect of over 50% in size
Outline: as §1
Potency is the fitted concentration of half-maximal effect.

| Structure (SMILES) | Potency [1] | Potency [2] | Potency [3] | Potency [4] | Potency [5] | Potency [6] | Potency [7] | Potency [8] | Potency [9] | Potency [10] | viability (% of DMSO control) [5] |
| --- | --- | --- | --- | --- | --- | --- | --- | --- | --- | --- | --- |
| COC[C@H]1OC(=O)c2coc3c2[C@@]1(C)C1=C(C3=O)C2CCC(=O)[C@@]2(C)C[C@H]1OC(C)=O (stereo partly drawn) | 20.9 µM (active) | 4.18 µM (active) | 1.48 µM (active) | 3.72 µM (active) | 0.264 µM (active) | 1.66 µM (active) | 3.32 µM (active) | 5.9 µM (active) | 10.5 µM (active) | 13.2 µM (active) |  |
| CN1CCN(C(=O)O[C@H]2c3nccnc3C(=O)N2c2ccc(Cl)cn2)CC1 |  | inactive | inactive | inactive |  | inactive | inactive | inactive | inactive | inactive | 181% (active) |
| NCC1(CC(=O)O)CCCCC1 | inactive |  |  |  |  | inactive | 16.6 µM (active) | inactive | inactive | inactive |  |
| C[C@@H]1[C@@H](C(=O)C[C@H]2O[C@@H]3O[C@]4(C)CC[C@@H]5[C@H](C)CC[C@@H]([C@H]2C)[C@@]35OO4)O[C@@H]2O[C@]3(C)CC[C@H]4[C@H](C)CC[C@@H]1[C@@]24OO3 |  |  |  |  | 0.166 µM (active) | 0.264 µM (active) |  | 0.833 µM (active) | 0.372 µM (active) |  |  |
| Cc1sc2c(c1C)C(c1ccc(Cl)cc1)=N[C@@H](CC(=O)OC(C)(C)C)c1nnc(C)n1-2 | 0.148 µM (active) | 7.43 µM (active) | 0.187 µM (active) | 0.0833 µM (active) | 0.662 µM (active) | 1.18 µM (active) | 2.96 µM (active) |  |  | 0.059 µM (active) |  |
| COc1ccc(C(=O)c2c(C)n(CCN3CCOCC3)c3ccccc23)cc1 | inactive | inactive | inactive | inactive | inactive | inactive | inactive | inactive | inactive | inactive |  |
| C[C@@H]1O[C@@H](O[C@H]2C[C@@H](O)[C@]3(CO)[C@H]4[C@H](O)C[C@]5(C)[C@@H](C6=CC(=O)OC6)CC[C@]5(O)[C@@H]4CC[C@]3(O)C2)[C@H](O)[C@H](O)[C@H]1O | 0.0209 µM (active) | 0.0187 µM (active) | 0.0074 µM (active) | 0.0166 µM (active) | 0.0118 µM (active) | 0.0332 µM (active) | 0.0187 µM (active) |  |  | 0.0935 µM (active) |  |
| O=C1CC[C@@]2(O)[C@H]3Cc4ccc(O)c5c4[C@@]2(CCN3CC2CC2)[C@H]1O5 | inactive | inactive | inactive |  | inactive | inactive | inactive |  | inactive | inactive |  |
| CC1=C2C[C@@H]3[C@@H](CC=C4C[C@@H](O)CC[C@@]43C)[C@@H]2CC[C@]12O[C@H]1C[C@H](C)CN[C@H]1[C@H]2C | 20.9 µM (active) | inactive | inactive |  |  | inactive | inactive | 6.62 µM (active) | inactive |  |  |
| CC(O)(CS(=O)(=O)c1ccc(F)cc1)C(=O)Nc1ccc(C#N)c(C(F)(F)F)c1 (stereo not drawn) | 0.743 µM (active) | 0.0935 µM (active) | 0.166 µM (active) | 0.743 µM (active) | 4.18 µM (active) | 0.418 µM (active) | 0.59 µM (active) | inactive |  | inactive |  |
| O=P1(NCCCl)OCCCN1CCCl (stereo not drawn) |  | 16.6 µM (active) |  | 6.62 µM (active) |  |  | inactive |  | inactive |  |  |
| CNCC(O)c1ccc(O)cc1 (stereo not drawn) | inactive |  | inactive |  |  | inactive |  | inactive | inactive | inactive |  |
| COC1(CS(=O)c2ccccc2)CCN(CCc2c[nH]c3ccc(F)cc23)CC1 (stereo not drawn) | inactive | 16.6 µM (active) |  |  | inactive |  | inactive | 7.43 µM (active) | inactive |  |  |
| COc1ccc2c(c1OC)CN1CCc3cc4c(cc3C1C2)OCO4 (stereo not drawn) |  | 20.9 µM (active) | 14.8 µM (active) | 5.9 µM (active) | 2.09 µM (active) |  | 16.6 µM (active) | inactive | inactive |  |  |
| Cn1c(CCCC(=O)O)nc2cc(N(CCCl)CCCl)ccc21 |  | 14.8 µM (active) | 14.8 µM (active) | inactive |  | 8.33 µM (active) |  |  |  | inactive |  |
| COc1ccc(C(CN(C)C)C2(O)CCCCC2)cc1 (stereo not drawn) |  |  |  |  | inactive | inactive |  | inactive | inactive | inactive |  |
| O=c1[nH]c2ccccc2n1CCCN1CCC(n2c(=O)[nH]c3cc(Cl)ccc32)CC1 | inactive | 20.9 µM (active) |  | 13.2 µM (active) |  |  | 2.96 µM (active) |  | inactive |  |  |

| Structure (SMILES) | Potency [1] | Potency [2] | Potency [3] | Potency [4] | Potency [5] | Potency [6] | Potency [7] | Potency [8] | Potency [9] | Potency [10] | viability (% of DMSO control) [5] |
| --- | --- | --- | --- | --- | --- | --- | --- | --- | --- | --- | --- |
| COC[C@@H](NC(C)=O)C(=O)NCc1ccccc1 |  | inactive | inactive | inactive |  |  | inactive | inactive | inactive | inactive |  |
| O=C(O)C(=O)c1cn(Cc2ccccc2)c2ccc(-c3ccc(OC(F)(F)F)cc3)cc12 | 23.5 µM (active) |  | 9.35 µM (active) |  |  |  | 16.6 µM (active) | inactive | inactive |  |  |
| CC(C)CC(N(C)C)C1(c2ccc(Cl)cc2)CCC1 (stereo not drawn) | 4.18 µM (active) | inactive |  |  |  | inactive |  |  | inactive | 18.7 µM (active) |  |
| CN(C)CCN(C)CCc1ccc(Cl)c(Cl)c1 |  | inactive | inactive | inactive | inactive |  |  | inactive | inactive | inactive |  |
| CCCC(C)(COC(N)=O)COC(=O)NC(C)C (stereo not drawn) | inactive |  | inactive | inactive |  | inactive | inactive | inactive | inactive |  |  |
| N[C@@H](Cc1ccc(N(CCCl)CCCl)cc1)C(=O)O | 16.6 µM (active) | 1.18 µM (active) | 7.43 µM (active) | 11.8 µM (active) | 0.935 µM (active) | 3.32 µM (active) | 3.72 µM (active) |  | 18.7 µM (active) | 23.5 µM (active) |  |
| Cn1cc(C2=C(c3cn(C4CCN(Cc5ccccn5)CC4)c4ccccc34)C(=O)NC2=O)c2ccccc21 |  | 2.96 µM (active) | 5.26 µM (active) | 11.8 µM (active) |  | 8.33 µM (active) | 9.35 µM (active) | inactive |  |  |  |
| C#CCN(C)[C@H](C)Cc1ccccc1 | inactive |  | inactive |  |  | inactive |  |  | inactive |  |  |
| CN(C)[C@@H]1C(=O)C(C(N)=O)=C(O)[C@@]2(O)C(=O)C3=C(O)c4c(O)cccc4[C@@](C)(O)[C@H]3C[C@@H]12 | inactive | inactive | inactive |  |  | inactive | inactive | 5.9 µM (active) | 16.6 µM (active) | inactive |  |
| C[C@@H]1[C@@H](CC(C[C@H]2O[C@@H]3O[C@]4(C)CC[C@@H]5[C@H](C)CC[C@@H]([C@H]2C)[C@@]35OO4)C[S+](=O)([O-])c2ccc(COC(=O)N(C)C)cc2)O[C@@H]2O[C@]3(C)CC[C@H]4[C@H](C)CC[C@@H]1[C@@]24OO3 (stereo partly drawn) | 0.372 µM (active) | 0.264 µM (active) | 0.296 µM (active) | 0.372 µM (active) | 0.187 µM (active) | 0.264 µM (active) | 0.418 µM (active) | 0.296 µM (active) |  | 0.148 µM (active) |  |
| CNC(=O)c1ccc(N2C(=S)N(c3ccc(C#N)c(C(F)(F)F)c3)C(=O)C23CCC3)cc1F | 8.33 µM (active) | 1.05 µM (active) | 1.32 µM (active) | 8.33 µM (active) |  | 9.35 µM (active) | 7.43 µM (active) | inactive | inactive | inactive |  |
| Cc1cccc(C)c1NC(=O)CN1CCCC1=O |  | inactive |  |  |  | inactive | inactive | inactive | inactive | inactive |  |
| CN(C)CCc1ccc(O)cc1 | inactive |  | inactive | 6.62 µM (active) |  | 9.35 µM (active) | inactive | inactive | inactive | inactive |  |
| C=C(C)[C@H]1Cc2c(ccc3c2O[C@@H]2COc4cc(OC)c(OC)cc4[C@@H]2C3=O)O1 | 0.332 µM (active) | 0.526 µM (active) | 0.264 µM (active) | 0.166 µM (active) | 0.332 µM (active) | 0.372 µM (active) |  |  | 4.69 µM (active) | 0.332 µM (active) |  |
| CNC(=O)N1N=C(c2ccc(N)cc2)c2cc3c(cc2CC1C)OCO3 (stereo not drawn) | 3.72 µM (active) | 7.43 µM (active) |  | 2.64 µM (active) |  | 7.43 µM (active) | 13.2 µM (active) |  |  |  |  |
| Fc1ccc(C(OCCN2CCN(CCCc3ccccc3)CC2)c2ccc(F)cc2)cc1 |  | 7.43 µM (active) | 7.43 µM (active) | 9.35 µM (active) |  | 13.2 µM (active) | 10.5 µM (active) | 18.7 µM (active) | 23.5 µM (active) | 11.8 µM (active) |  |
| Cc1cc(SCc2sc(-c3ccc(C(F)(F)F)c(F)c3)nc2C)ccc1OCC(=O)O | 18.7 µM (active) |  |  |  |  | 26.4 µM (active) | 20.9 µM (active) | 18.7 µM (active) | inactive |  |  |
